Screening data deposited in PubChem BioAssay by several laboratories.
Shown are actives, neighbours in structure and some others; about 3.9% of the full set was active somewhere.
TRAIL sens C8 = sensitizes caspase-8 expressing cells to TRAIL; NB7+C8 cells + TRAIL, ATPlite viability luminescence; AID 624354; hit rate 1% among 360,000; inhibition (viability loss, TRAIL sensitization), % at 10 µM;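 active = compounds causing at least 50% loss of cell viability in the single-dose screen, relative to plate controls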
aSyn UTR inh = 5' untranslated region of α-synuclein, MLPCN primary screen; alpha-synuclein 5'UTR reporter, inhibitor activity; inhibition, % (tested at 7.5 µM); hit rate 0.82% among 300,000; AID 1813; in the data active = inhibition above about 60%; inconclusive = no clear call, values can overlap the other calls;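 also: H4 neuroglioblastoma cells stably carrying SNCA 5'UTR luciferase fusion; 0% = DMSO wells and 100% = positive control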
HIF-2a block = inhibitors of HIF-2a. inhibition, % at 18.8 µM. hit rate 0.72% among 360,000. 786-0 RCC cells HIF-2a reporter, luciferase luminescence, overnight;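 active = inhibition of the luminescence signal of 40% or more relative to plate controls, in a single-dose primary screen at 18.75 µM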
HSP90 refold inh = blocks HSP90-mediated luciferase refolding in reticulocyte lysate; Rabbit reticulocyte lysate, luciferase refolding luminescence, 3 h; inhibition, % at 5.6 µM; hit rate 0.91% among 290,000;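 active = inhibition above the screen-wide mean plus 3 SD, computed separately per campaign, cut at about 16% in these data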;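 also: 0% = DMSO wells and 100% = 60 µM geldanamycin wells; inhibitors lower the luminescence because luciferase stays unfolded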
TWEAK Fn14 block = TWEAK-Fn14 signaling inhibition | inhibition, % at 10 µM | hit rate 2% among 360,000 | TWEAK-stimulated Fn14 reporter cells, luciferase luminescence, 8 h; in the data active = inhibition above about 50%
TROY signal inh = TROY signaling inhibition | Q293 LMP1-TROYcd NF-kB luciferase reporter, 4 h | inhibition, % at 10 µM | hit rate 0.98% among 360,000 | AID 1347056;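 active = compounds whose plate-normalised and pattern-corrected inhibition of the luciferase reporter signal at the single screening dose is 50% or more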
Active calls of the source: *.

What do the screens show for `O=C(CSc1nc2ccc(Cl)cc2[nH]1)NC1CCCc2ccccc21` (stereo not drawn)?
TRAIL sens C8: 4; aSyn UTR inh: -5; HIF-2a block: 25; HSP90 refold inh: 8; TWEAK Fn14 block: 63*; TROY signal inh: 52*

What do the screens show for `COc1ccc(CN(C)C(=O)/C=C/[C@H]2O[C@@H](n3cc(C)c(=O)[nH]c3=O)C[C@@H]2O)cc1OC`?
TRAIL sens C8: -8; HIF-2a block: 4; TWEAK Fn14 block: -34; TROY signal inh: 6

Results for C[C@@H]1CN([C@@H](C)CO)C(=O)CCCn2nncc2CO[C@H]1CN(C)C(=O)OCc1ccccc1 ?
TRAIL sens C8: -4; HIF-2a block: 4; TWEAK Fn14 block: 5; TROY signal inh: 0

Results for O=S(=O)(Nc1ccc2c(c1)OCCO2)c1cccc(F)c1 ?
TRAIL sens C8: -9; aSyn UTR inh: -37; HIF-2a block: 16; HSP90 refold inh: -3; TWEAK Fn14 block: 52*; TROY signal inh: 40

Results for O=C(NC(NC(=S)N1CCOCC1)C(Cl)(Cl)Cl)c1ccc(Cl)cc1 (stereo not drawn) ?
TRAIL sens C8: 31; aSyn UTR inh: 66*; HIF-2a block: 6; HSP90 refold inh: -7; TWEAK Fn14 block: 17; TROY signal inh: 13

How did C/C(=N\NC(=O)c1c([N+](=O)[O-])c(C)nn1C)c1ccc(NC(=O)C2CCCC2)cc1 do in these assays?
TRAIL sens C8: 13; aSyn UTR inh: 81*; HIF-2a block: -7; HSP90 refold inh: -3; TWEAK Fn14 block: -22; TROY signal inh: -5

How did N=c1c(C(=O)NC2CCCCC2)cc2c(=O)n3ccccc3nc2n1Cc1ccco1 do in these assays?
TRAIL sens C8: 10; aSyn UTR inh: -28; HIF-2a block: 19; HSP90 refold inh: 12; TWEAK Fn14 block: 85*; TROY signal inh: 19

Results for COc1cc(/C=N/Nc2nncn2/N=C/c2ccc(O)c(OC)c2)ccc1O ?
TRAIL sens C8: 75*; aSyn UTR inh: -18; HIF-2a block: -130; HSP90 refold inh: 12; TWEAK Fn14 block: -20; TROY signal inh: -45

Results for O=C(Nc1nnc(-c2cc(Cl)ccc2Cl)o1)c1ccco1 ?
TRAIL sens C8: 52*; aSyn UTR inh: -41; HIF-2a block: -45; TWEAK Fn14 block: -22; TROY signal inh: -38

Results for O=C(COC(=O)c1cccs1)c1ccc2c(c1)OCCO2 ?
TRAIL sens C8: 43; aSyn UTR inh: -176; HIF-2a block: -144; HSP90 refold inh: 7; TWEAK Fn14 block: 61*; TROY signal inh: 75*

How did O=C(Nc1cccc(-c2ccc(N3CCCCC3)nn2)c1)c1ccco1 do in these assays?
TRAIL sens C8: 81*; aSyn UTR inh: -36; HIF-2a block: -138; TWEAK Fn14 block: 42; TROY signal inh: 29

What do the screens show for `COc1ccc(N2CCN(C(=O)c3ccc4ccccc4n3)CC2)cc1`?
TRAIL sens C8: 8; aSyn UTR inh: -2; HIF-2a block: 25; HSP90 refold inh: 0; TWEAK Fn14 block: 16; TROY signal inh: 6

Results for Cc1ccccc1-c1nc2cc(Cl)ccc2o1 ?
TRAIL sens C8: 14; aSyn UTR inh: -183; HIF-2a block: -208; HSP90 refold inh: -2; TWEAK Fn14 block: 2; TROY signal inh: -52

What do the screens show for `O=C(N=Nc1c(O)[nH]c2ccccc12)c1ccc2c(c1)OCO2`?
TRAIL sens C8: 91*; aSyn UTR inh: -29; HIF-2a block: -158; HSP90 refold inh: -2; TWEAK Fn14 block: 27; TROY signal inh: -25

Results for O=C(CSCc1cccc(Br)c1)N=Nc1c(O)[nH]c2ccccc12 ?
TRAIL sens C8: -12; aSyn UTR inh: -5; HIF-2a block: -17; HSP90 refold inh: 1; TWEAK Fn14 block: -15; TROY signal inh: 7

What do the screens show for `COc1cc(OC)c(C(=O)OCC(=O)NCC2CCCCC2)cc1OC`?
TRAIL sens C8: -7; HIF-2a block: 6; TWEAK Fn14 block: -22; TROY signal inh: 4
